Compound activity (PubChem BioAssay)
Only some compounds are listed: those with a hit (about 3.6% of all), similar ones and a draw of the others.
TGFb inhibitor = inhibitors of TGF-b signaling; HepG2 CAGA-GFP TGF-b/SMAD3 reporter, GFP fluorescence, 18 h; TGF-beta stimulated, 500 pg/mL final; Potency, µM (top dose mostly 46.1 µM), without a hit: top-dose activity, negative = inhibition, usual class: inhibitors; 1.2% of 410,000 active; also: % is scaled to controls: 0 for no effect and ±100 for the full control effect; nearly all actives have a fitted effect of over 65% in size
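HEPG2 CAGA-GFP reporter cells (1000/well, DMEM with 1% FBS) received compounds, then recombinant TGF-beta at 500 pg/mL final for 18 hours at 37 degrees C. Per-cell GFP summed per well was normalised to unstimulated and stimulated DMSO controls before curve fitting.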
Nrf2 activator = activators of Nrf2 (ARE) signaling; AREc32 ARE-luciferase reporter (MCF7-derived line), luminescence, 24 h; Potency, µM (highest dose often 46.1 µM), for inactives: top-dose activation, hits mostly activators; 0.31% of 410,000 active; also: % of control where 0% means no effect; nearly all actives have a fitted effect of over 65% in size
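Nrf2 activation is followed as ARE-luciferase induction in the AREc32 line after one day of compound treatment; luminescence is read with Steady-Glo.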
Nrf2 block = Nrf2 pathway inhibition. Potency, µM (series often up to 46 µM), for the others: at the top dose activity change, negative = inhibition, hits mostly inhibitors. 2.1% of 360,000 active. A549 ARE-Fluc reporter, luciferase luminescence, 18-24 h; also: % is scaled to controls: 0 for no effect and ±100 for the full control effect; nearly all actives have a fitted effect of over 60% in size
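Concentration-response testing used A549 ARE_Fluc cells at 5000 cells/well. Following an 18-24 h compound incubation, viability was read by fluorescence (Ex 405/Em 525) and luciferase output by luminescence.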
A549 viability = A549 cytotoxicity, counter-screen for Nrf2 inhibitors | A549 ARE-Fluc cells, CellTiter-Fluor viability, 18-24 h | 0.16% of 390,000 active | Potency, µM (series often up to 46 µM), for the others: at the top dose activity change, negative = cytotoxicity, usual class: inhibitors | AID 504648; also: % is scaled to controls: 0 for no effect and ±100 for the full control effect
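A549 ARE_Fluc cells in 5% FBS OPTI-MEM were exposed to compounds in concentration-response for 18-24 h at 37 deg C. Viability was read by CellTiter-Fluor fluorescence (Ex 405/Em 525) after 30 min, before the luciferase read.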
HepG2 tox = HepG2 cytotoxicity, counter-screen for TGF-b inhibitors; HepG2 CAGA-GFP viability, ATP luminescence, 18 h; Potency, µM (top dose mostly 46.1 µM), for the others: at the highest dose activity change, negative = cytotoxicity, hits mostly cytotoxic; 0.76% of 410,000 active
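CellTiter-Glo luminescence gave cytotoxicity after 18 hours at 37 degrees C. The cells were HepG2 CAGA-GFP in 1% FBS DMEM, stimulated with 500 pg/mL TGF-beta after compound addition. %Activity was normalised to no-cell wells (complete cell-killing) and DMSO (no toxicity), and curves were fitted and classified.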
* hit, by the source's call; ? = inconclusive; · = no result shown; [ ] = dose if it differs, or a comment. Calls follow the shape of the dose curve; as a rule, active = well fitted curve in the direction sought with a large enough effect; inconclusive = small, poorly fitted or top-dose-only effect, or another doubt; inactive = no such curve, though single readings can be large; an effect the other way counts as inactive or inconclusive. Potency is read from the fitted curve at half-maximal effect.

SMILES	TGFb inhibitor	Nrf2 activator	Nrf2 block	A549 viability	HepG2 tox
CN(C)S(=O)(=O)c1ccc2[nH]cc(/C=C/c3nc4ccccc4c(=O)n3-c3ccccc3)c2c1	-9%	0%	10µM*	1%[1.84 µM]	-24%
CCOC(=O)N1CC(C)N(CC(O)CN2CCOCC2)CC1C (configuration not stated)	-4%	-1%	25%	7%	-5%
CCOc1ccc(-c2nnc(NC(=O)C3CCCC3)o2)cc1	7%	0%	11%	1%	11%
Cn1cc(Cl)c(C(=O)Nc2nccs2)n1	12%	9%	6%	-3%	-13%
COc1ccc(S(=O)(=O)N2CCCN(CCC(=O)Nc3cccc(C(F)(F)F)c3)CC2)cc1	-11%	0%	12%	-2%	0%
Cc1ccc(CNC(=O)c2c[nH]c3ccc(S(=O)(=O)Nc4ccc(C(C)C)cc4)cc3c2=O)cc1	?	-1%	·	-9%	11µM*
COc1ccc(OC)c(NC(=O)CSc2c3c(nc4ccccc24)CCCC3)c1	?	-6%	?	-8%	13µM*
O=C(Oc1ccc(Cl)c2cccnc12)c1cccc([N+](=O)[O-])c1	14µM*	5%[9.22 µM]	-10%	-2%	-56%
O=C(/C=C/c1ccccc1)NNC(=O)c1cccc(Cl)c1	-17%	0%	0%	-6%	-1%
Cc1cc(C)c2sc(N(Cc3cccnc3)C(=O)CCS(=O)(=O)c3ccccc3)nc2c1	2.5µM*	7%	·	-4%	7.1µM*
Cc1cc2c(cc1S(=O)(=O)N1CCc3ccccc31)NC(=O)CO2	29%	3%	23µM*	?	-1%
O=C(Nc1ccc(Br)cc1)c1cccc(S(=O)(=O)Nc2ccccn2)c1	-6%	1%	13µM*	?	21%
O=C(COC(=O)c1c2c(nc3ccccc13)/C(=C/c1cccc([N+](=O)[O-])c1)CCC2)NC1CCS(=O)(=O)C1 (configuration not stated)	0%	1%[9.22 µM]	23µM*	-4%	-4%
Cc1nc([N+](=O)[O-])c(Br)n1CC(=O)c1ccc(F)cc1	0%	30%	-30%	-15%	-14%
COC(=O)N1C(=O)[C@](CC(C)C)(c2ccccc2)N1C(=O)OC	8.9µM*	10%	15%	2%	-61%
Cc1onc(-c2c(F)cccc2Cl)c1C(=O)Nc1nnc(C2CC2)s1	2%	0%	-25%	-11%	-22%
O=C(Cn1ncc2c3ccccc3n(Cc3ccccc3)c2c1=O)N1CCN(c2ccccn2)CC1	-32%	-1%	-2%	11%	-22%
Cc1cccc(OCC2Cn3c(nc4c3c(=O)[nH]c(=O)n4C)O2)c1 (configuration not stated)	-9%	0%	?	-3%	-42%
COc1ccc(-c2oc3ncn(CCN4CCOCC4)c(=N)c3c2-c2ccc(OC)cc2)cc1	?	0%	16µM*	-23%	-50%
COc1cc(NC(=O)c2ccc([N+](=O)[O-])o2)ccc1NC(=O)c1cccs1	?	11µM*	6%	23µM*	-105%
CCc1nc2ccc(C(=O)NCCOc3ccc(OC)cc3)cn2c1N(C)CCCc1ccccc1	14µM*	0%	·	·	-46%
COc1ccccc1C(=O)Nc1nc(-c2ccc3c(c2)OCCO3)cs1	-8%	5%	23µM*	-4%	-31%
C=C1CC(Cn2cc(Br)c(=O)[nH]c2=O)(c2ccc(-c3ccccc3)cc2)OC1=O (configuration not stated)	4.5µM*	?	?	?	7.1µM*
Cc1ccc(C(O)(C(=O)NN(C(=O)c2ccccc2)c2ccccc2)c2ccc(C)cc2)cc1	-3%	0%	15%	-4%	2%
Cc1cc(C)n2nc(/C(C#N)=C/c3ccccn3)c(C#N)c2n1	0%	7.9µM*	-27%	-19%	-9%
SMILES	TGFb inhibitor	Nrf2 activator	Nrf2 block	A549 viability	HepG2 tox
C[C@]12CC[C@@H]3c4ccc(OC(=O)c5ccccc5)cc4CC[C@H]3[C@@H]1CC[C@@H]2O	2%	-1%	?	-6%	0%
O=C(Nc1cc(Cl)ccc1O)C1CC(c2c(F)cccc2Cl)=NO1 (configuration not stated)	-27%	?	-7%	1%	1%
C=C1C(=O)[C@@]23[C@H](O)C[C@@H]4C(C)(C)CC[C@H](O)[C@]4(C)[C@@H]2C[C@H](O)[C@@H]1[C@H]3O	13µM*	-2%	15µM*	?	-77%
Cc1ccc(S(=O)(=O)CC(=O)N2CCN(c3cccc(C(F)(F)F)c3)CC2)cc1	-8%	0%	23µM*	-14%	-15%
CCOc1cc(/C=C2\SC(=O)N(CC(=O)Nc3ccccc3F)C2=O)cc([N+](=O)[O-])c1O	2%	4%	18µM*	?	-35%
O=C(COC(=O)c1nc(Cl)c(Cl)c(Cl)c1Cl)c1ccc[nH]1	1%	22µM*	20%	-6%	-36%
O=c1c2[nH]c3ccccc3c2ncn1Cc1ccco1	0%	9%	4%	-6%	-3%
COc1cccc(NC(=O)Nc2nc(-c3ccc(OC)c(OC)c3)cs2)c1	11µM*	-2%	7.3µM*	16µM*	16µM*
CCCCn1c(SCc2ccc(C(=O)OC)o2)nc2cc(S(N)(=O)=O)ccc21	-28%	3%	16µM*	-9%	-16%
CN(C)CCNC(=O)c1ccc(Cn2c(SCc3ccc(F)cc3)nc3cccnc32)cc1	15%	6%	?	12%	-41%
OC[C@@H]1[C@@H](c2ccccc2)C(c2cccc(Cl)c2)=NN1c1ccccc1	?	0%	-9%	?	-115%
CC(C)C[C@H]1CNC(=S)N1C[C@H]1CCCN1C[C@H](Cc1ccc(O)cc1)N1C[C@H](Cc2ccccc2)N(CC2CCCCC2)C1=S	?	0%	·	·	-34%
CCn1c(-c2ccccn2)nc2cc(S(=O)(=O)N(C)C)ccc21	1%	3%	-15%	-3%	-3%
COC(=O)c1cnc(Nc2nc(C(N)COCc3ccccc3)cs2)nc1C(F)(F)F (configuration not stated)	?	3%	·	·	-81%
CC(=O)c1sc(NC(=O)CCCc2nc3ccccc3c(=O)[nH]2)nc1-c1ccccc1	20µM*	0%	?	2%	11µM*
CN1CCN(C2=C(Cl)C(=O)c3ccccc3C2=O)CC1	?	-3%	?	?	10µM*
COC(=O)COc1ccc(-c2nccc(-c3ccccn3)n2)cc1	0%	-2%	7.3µM*	-8%	0%
Cc1cccc(CNc2ncnc3ccc(-c4ccc5c(c4)OCCO5)cc23)c1	?	4%	15µM*	?	-12%
CN(C)C(CNC(=O)CCCc1c[nH]c2ccccc12)c1ccco1 (configuration not stated)	-13%	0%	-21%	0%	10%
CCOc1ccc(N2C(=O)C(Cl)=C(Nc3ccccc3O)C2=O)cc1	?	13µM*	10%	1%	-34%
CC(C)(C)c1cc(C(=O)NCc2ccco2)ccn1	-14%	10%	7%	5%	-9%
Cc1cc(C)n(CC(=O)Nc2ccc3c(c2)OCO3)c(=O)c1C#N	-13%	1%	5%	-3%	12%
